Data published in PubChem BioAssay (NCI).
Compounds without any hit were thinned out: in the full panel of roughly 79,000, 15% have a hit. A number with no mark means an inactive call. No stated cut-off is given here; in the data, active means growth inhibition above about 70%; inactive means the rest.

Assay: NCI Yeast Anticancer Drug Screen. Data for the sgs1 mgt1 strain (AID 161);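 further: 0% = growth of cultures given vehicle only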
Conditions: S. cerevisiae sgs1 mgt1 strain, at 50.0 µM, active compounds read high
Method in brief: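 Test agents were incubated with a DNA-repair-mutant yeast strain. Growth was then read and compared against vehicle-treated controls.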

SMILES | growth inhibition [%]
CC(C)CCNC(=O)CS(=O)(=O)c1ccc(N)cc1 | -11.9
CCCCCCC1N(C(C#N)c2ccccc2)CCCN1C(C#N)c1ccccc1 (stereo not given) | 16.6
NNC(=O)CCCO | -7.5
O=P(O)(c1cc(Cl)cc(Cl)c1)c1cc(Cl)cc(Cl)c1 | 10.2
CC(=O)OC1CN(c2ccccc2)CC(OC(C)=O)CN(c2ccccc2)C1 (stereo not given) | 38
CC(C)NCCN | 18.8
Cc1cc(N=Nc2c(O)c3ccccc3[nH]c2=O)ccc1N=Nc1ccc(C(=O)O)cc1 | 3.5
Cc1ccc(S(=O)(=O)NCCC(Cl)(Cl)Cl)cc1 | 1.05
Cc1ccc(S(=O)(=O)c2ccc(C)cc2C(=O)O)cc1 | -1.4
Cc1ccc(C(=O)Nc2ccc(CP(=O)(O)O)cc2CP(=O)(O)O)cc1N | 19.3
CC(=O)Nc1cc(C)c(C(=O)O)c(C)c1 | -9.35
CCc1c(Cc2[nH]c(C=O)c(C)c2CC)[nH]c(C=O)c1C | 11.2
COc1cc(C2=N/C(=C\c3cccc([N+](=O)[O-])c3)C(=O)O2)cc(OC)c1OC | 11.6
Cc1cccc2c1C(=O)OC2(c1cccc2ccccc12)c1cccc2ccccc12 | 4.5
CCN(CC)CCOc1ccc(/C=C(\C#N)c2ccc(OCCN(CC)CC)cc2)cc1 | 30.4
O=C1CC(=O)N2C=CC=CC2N1 (stereo not given) | -23.1
S=c1[nH]c2ccccc2n1CCc1ccncc1 | 22.2
C/C(=N/NC(N)=O)C(=O)O | 2.5
CCN1CSC(=S)N(Cc2ccccc2)C1 | 50.3
O=C=Nc1ccc(Cl)c(Cl)c1 | -43

SMILES | growth inhibition [%]
CCOC(=O)NC(Nc1cccc(F)c1)(C(F)(F)F)C(F)(F)F | -22.4
CC(=O)Nc1ccc(NC(=O)Nc2cccc(Cl)c2C)cc1 | 3.05
CCN(CC)C1=Nc2ccccc2N(c2ccccc2)C(SC)=C1 | 6.15
O=C(N/N=C\c1ccc(Cl)cc1Cl)c1ccc(F)cc1 | -7.75
Cc1ccc(N=Nc2c(C)nc(N)nc2C)cc1 | -12.7
CCCOC1CC(C)C(O)C(C)C1 (stereo not given) | 3.35
COc1cc(C2C3=C(COC3=O)OC(C)(C)Oc3cc4c(cc32)OCO4)cc(OC)c1O (stereo not given) | -7.3
O=C(O)c1cc(=O)c2[nH]c3ccccc3c2s1 | -19.5
O=C(O)CCCC1(CCCC(=O)O)OCCO1 | -22.9
CC(C)(C)C1CCC2c3c([nH]c4ccccc34)C3C(=O)N(c4ccc(Cl)cc4)C(=O)C3C2C1 (stereo not given) | -6.1
Cc1cc(C)c(C(C=O)c2ccccc2)c(C)c1 (stereo not given) | 10.3
COC(=O)c1cc(Cl)ccc1NC(=O)C1CCCCC1 | 23
CCOC(=O)NC(CC)CO (stereo not given) | -14
O=C(C(c1ccccc1)C(C(=O)N(Cc1ccccc1)Cc1ccccc1)c1ccccc1)N(Cc1ccccc1)Cc1ccccc1 (stereo not given) | -18.9
CN1C(=O)C(=O)N2c3ccc(Cl)cc3C3(c4ccccc4)N=CC12O3 (stereo not given) | 6
Nc1ccc2c(=O)[nH][nH]c2c1 | -25
NC(=O)c1cc(Br)ccc1O | 6.9
Cn1nc(C(=O)NN)c(=O)[nH]c1=O | 0.8
OC(CSCc1ccccc1)c1ccccc1 (stereo not given) | -7.95
CC(=O)NC1C(SC(=O)NCCCl)OC(COC(C)=O)C(OC(C)=O)C1OC(C)=O (stereo not given) | -3.2

Assay: NCI Yeast Anticancer Drug Screen. Data for the cln2 rad14 strain (AID 165);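 further: 0% = growth equal to vehicle treated cultures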
Conditions: S. cerevisiae cln2 rad14 strain, at 50.0 µM, active compounds read high
Method in brief: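 Each compound was tested on cln2 rad14 yeast. Inhibition of growth was calculated against vehicle-exposed controls.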

SMILES | growth inhibition [%]
CC(C)CCNC(=O)CS(=O)(=O)c1ccc(N)cc1 | -34.2
CCCCCCC1N(C(C#N)c2ccccc2)CCCN1C(C#N)c1ccccc1 (stereo not given) | 7.6
NNC(=O)CCCO | -8
O=P(O)(c1cc(Cl)cc(Cl)c1)c1cc(Cl)cc(Cl)c1 | -5.1
CC(=O)OC1CN(c2ccccc2)CC(OC(C)=O)CN(c2ccccc2)C1 (stereo not given) | -24.4
CC(C)NCCN | 11.3
Cc1cc(N=Nc2c(O)c3ccccc3[nH]c2=O)ccc1N=Nc1ccc(C(=O)O)cc1 | 1.1
Cc1ccc(S(=O)(=O)NCCC(Cl)(Cl)Cl)cc1 | 1.2
Cc1ccc(S(=O)(=O)c2ccc(C)cc2C(=O)O)cc1 | -9.8
Cc1ccc(C(=O)Nc2ccc(CP(=O)(O)O)cc2CP(=O)(O)O)cc1N | 6.05
CC(=O)Nc1cc(C)c(C(=O)O)c(C)c1 | -18.1
CCc1c(Cc2[nH]c(C=O)c(C)c2CC)[nH]c(C=O)c1C | -1.05
COc1cc(C2=N/C(=C\c3cccc([N+](=O)[O-])c3)C(=O)O2)cc(OC)c1OC | -8.05
Cc1cccc2c1C(=O)OC2(c1cccc2ccccc12)c1cccc2ccccc12 | -15.7
CCN(CC)CCOc1ccc(/C=C(\C#N)c2ccc(OCCN(CC)CC)cc2)cc1 | 56
O=C1CC(=O)N2C=CC=CC2N1 (stereo not given) | -4.7
S=c1[nH]c2ccccc2n1CCc1ccncc1 | -1.5
C/C(=N/NC(N)=O)C(=O)O | -48.4
CCN1CSC(=S)N(Cc2ccccc2)C1 | 4.55
O=C=Nc1ccc(Cl)c(Cl)c1 | -9.1

SMILES | growth inhibition [%]
CCOC(=O)NC(Nc1cccc(F)c1)(C(F)(F)F)C(F)(F)F | 20.9
CC(=O)Nc1ccc(NC(=O)Nc2cccc(Cl)c2C)cc1 | 11.7
CCN(CC)C1=Nc2ccccc2N(c2ccccc2)C(SC)=C1 | -6.45
O=C(N/N=C\c1ccc(Cl)cc1Cl)c1ccc(F)cc1 | 0.3
Cc1ccc(N=Nc2c(C)nc(N)nc2C)cc1 | -2.85
CCCOC1CC(C)C(O)C(C)C1 (stereo not given) | -10.8
COc1cc(C2C3=C(COC3=O)OC(C)(C)Oc3cc4c(cc32)OCO4)cc(OC)c1O (stereo not given) | -28.7
O=C(O)c1cc(=O)c2[nH]c3ccccc3c2s1 | 9.55
O=C(O)CCCC1(CCCC(=O)O)OCCO1 | -60.5
CC(C)(C)C1CCC2c3c([nH]c4ccccc34)C3C(=O)N(c4ccc(Cl)cc4)C(=O)C3C2C1 (stereo not given) | -44.4
Cc1cc(C)c(C(C=O)c2ccccc2)c(C)c1 (stereo not given) | 17.9
COC(=O)c1cc(Cl)ccc1NC(=O)C1CCCCC1 | 27.8
CCOC(=O)NC(CC)CO (stereo not given) | 16.1
O=C(C(c1ccccc1)C(C(=O)N(Cc1ccccc1)Cc1ccccc1)c1ccccc1)N(Cc1ccccc1)Cc1ccccc1 (stereo not given) | -14.3
CN1C(=O)C(=O)N2c3ccc(Cl)cc3C3(c4ccccc4)N=CC12O3 (stereo not given) | 5
Nc1ccc2c(=O)[nH][nH]c2c1 | 10.8
NC(=O)c1cc(Br)ccc1O | 8.9
Cn1nc(C(=O)NN)c(=O)[nH]c1=O | -20.6
OC(CSCc1ccccc1)c1ccccc1 (stereo not given) | -43
CC(=O)NC1C(SC(=O)NCCCl)OC(COC(C)=O)C(OC(C)=O)C1OC(C)=O (stereo not given) | -16.8
